Hits are enriched below; roughly 0.88% of the tested compounds scored in any of these assays.
GCN5L2 inh: blocks human GCN5L2 histone acetyltransferase. GCN5L2 HAT assay, ThioGlo1 CoA-SH fluorescence. actives 0.21% (n = 390,000). AID 504327. Q92830. Potency, µM (series often up to 58.9 µM), without a hit: at the top dose activity change, negative = inhibition, actives largely listed as inhibitors; further: on the % scale 0 is the no-effect control and ±100 the full control effect
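Titration-based screen in which CoA formation is detected via maleimide probe ThioGlo1 (50uM) turning fluorescent on thiol reaction; substrates H3(1-25) 75uM and acetyl-CoA 70uM, GCN5L2 20nM, 20 min incubation at room temperature.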
RECQ1 helicase: RECQ1 (human) helicase inhibition. RECQ1 DNA unwinding, red fluorescence kinetic read. actives 0.54% (n = 240,000). AID 2549. P46063. Potency, µM (highest dose often 57.3 µM), inactives show at the top dose activity, negative = inhibition, most hits filed as inhibitors;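 further: plate controls were vehicle for no effect and no enzyme for full effect; nearly all actives have a fitted effect of over 30% in size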
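RECQ1T1 50 nM; forked duplex (20 bp + 30-nt ss tails) 200 nM, ATP 2 mM final; pH 8.0, 2 mM MgCl2, 2.5 ug/ml poly(dI-dC); 15 min compound preincubation; discontinuous kinetic read over 2 h at RT.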
WRN inhibitor: WRN helicase (human) inhibition | Q14191 | WRN helicase unwinding, fluorescent forked duplex, kinetic | Potency, µM (top dose mostly 114 µM), inactives show at the top dose activity change, negative = inhibition, usual class: inhibitors | actives 0.46% (n = 360,000) | AID 651768; further: on the % scale 0 is the no-effect control and ±100 the full control effect; nearly all actives have a fitted effect of over 55% in size
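Primary qHTS, 1536-well format. 20 nM WRN + compound, 15 min RT; start with 100 nM forked fluorophore/quencher duplex, 2 mM ATP (final); kinetic read ex 525/em 598 nm.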
BLM inh: Bloom syndrome helicase (human) inhibition; P54132; recombinant BLM DNA unwinding, fluorescence dequenching; Potency, µM (titrated, usually from 56.1 µM), for the others: at the highest dose activity change, negative = inhibition, most hits filed as inhibitors; actives 0.2% (n = 350,000); AID 2528;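 further: plate controls were vehicle for no effect and no enzyme for full effect; nearly all actives have a fitted effect of over 35% in size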
ERG-DNA inh: blocks human ERG Ets domain binding to DNA; Potency, µM (highest dose often 76.9 µM), without a hit: top-dose FP activity, negative = inhibition, most hits filed as inhibitors; P11308; actives 0.028% (n = 370,000); fluorescence polarization, His-ERG Ets domain / labelled DNA; AID 624246; active means well fitted inhibition curve with a large enough effect in the polarisation, with a control signal flat; inconclusive means small, poorly fitted or top-dose-only effect, or effect the other way, or a change in a side signal; inactive means no such curve, though single readings can be large or run the other way; the % refers to the polarisation;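 further: polarization taken with two DNA probes labelled with fluorescein and Texas red; % of control where 0% means no effect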
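His-tagged ERG Ets domain (1 uM in the protein solution; 300mM KCl, 50mM Tris-HCl, 1mM EDTA, 1mM DTT, pH 7.5) received compound, then a probe mix of 5 nM fluorescein-DNA and 100nM Texas-615-DNA. Fluorescence polarization was read for both dyes.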
APEX1 inh: APE1 (human) endonuclease inhibition; recombinant APE1, TAMRA/BHQ-2 abasic DNA cleavage fluorescence; actives 0.35% (n = 350,000); AID 2517; P27695; Potency, µM (highest dose often 65.8 µM), for inactives: at the top dose activity change, negative = inhibition, most hits filed as inhibitors;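 further: plate controls were vehicle for no effect and reference inhibitor for full effect; nearly all actives have a fitted effect of over 55% in size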
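Kinetic fluorescence read (525 ex/598 em nm, three reads 60 s apart) of AP-site incision; signal = third minus first read. Enzyme 0.75 nM, dual-labelled THF duplex 50 nM, compound preincubation 15 min RT.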
* = called active by the depositor; i = inactive; ? = inconclusive; nt = no result given; [ ] = remark or other dose. Unless noted, the call rests on the fitted dose curve; in most records, active means well fitted curve in the direction sought with a large enough effect; inconclusive means small, poorly fitted or top-dose-only effect, or another doubt; inactive means no such curve, though single readings can be large; an effect the other way counts as inactive or inconclusive. Potency means the concentration at half of the fitted maximal effect.

SMILES | GCN5L2 inh | RECQ1 helicase | WRN inhibitor | BLM inh | ERG-DNA inh | APEX1 inh
Cc1coc2c1C(=O)C(=O)c1c-2ccc2c1CCCC2(C)C | 28.2µM* | ? | -7.3%[11.6 µM] | -18.4% | 10.5% | -10.0%
C[C@H](CO)N1C[C@H](C)[C@@H](CN(C)C(=O)c2ccc3ccn(C)c3c2)OCc2cn(nn2)CCCC1=O | nt | nt | -2.2% | nt | nt | nt
c1ccc2nc3c(nc2c1)c1ccccc1n3CCN1CCOCC1 | 0.6% | -3.0% | 0.4%[57.1 µM] | 87.5% | -14.8% | -2.7%
COc1ccccc1NS(=O)(=O)c1cc(NC(=O)CNC(=O)c2ccc(C)s2)ccc1Cl | -7.7% | -4.6% | 56.2µM* | -9.4% | 0.7% | ?
COc1ccc(NC(=O)c2sc(=O)n(Cc3ccc4ccccc4c3)c2C)cc1OC | nt | nt | -7.4%[57.1 µM] | nt | nt | nt
O=C(NC1CCCCC1)c1sc(=S)n2c1[nH]c(=O)c1ccccc12 | -7.0% | i | 50.1µM* | -9.4% | -3.9% | -3.9%
Cc1ccc(S(=O)(=O)NCc2ccc3c(c2)cc(C)n3C)cc1 | -4.1% | -18.4% | -17.9% | -7.8% | 7.08µM* | -6.6%
Cc1oc2c(c1C(=O)c1ccc(Cl)cc1)C(=O)C(=O)c1ccccc1-2 | ? | ? | -35.3% | -7.6% | -5.6% | 9.1%
CCCCC(CC)CO (centres undefined) | -7.8% | -2.9% | 0.0% | nt | 2.2% | 27.6%
Cc1cn2c(=O)cc(COC(=O)COc3ccc(F)cc3)nc2s1 | -0.6% | nt | nt | 1.4% | -2.4% | nt
CC(=O)N[C@@H](CC(=O)O)C(=O)O | -1.4% | -13.0%[25.9 µM] | -5.2%[11.6 µM] | 4.3%[21.4 µM] | 28.2µM* | 7.3%
CCOC(=O)N1CCN(S(=O)(=O)N2CCCC(C(=O)NCc3ccc(C)cc3)C2)CC1 (centres undefined) | nt | nt | -4.9% | nt | nt | nt
O=C1NC(=O)/C(=C/c2cccn2-c2ccc(P(=O)(O)O)cc2)N1 | nt | nt | nt | nt | nt | 40.0%
CCN1/C(=C/C=C/c2sc3ccccc3[n+]2CC)Sc2ccccc21 | ? | nt | 39.8µM* | 31.6µM* | 50.6% | 23.8µM*
O=C(CSc1nc2nn(-c3ccccc3)c(=O)c-2c2n1CCCCC2)c1ccc(O)c(O)c1 | ? | nt | 2.82µM* | nt | -11.3% | ?
Cc1ccc(C(=O)CSc2nnc(-c3ccco3)n2Cc2ccccc2)cc1 | -4.3% | -0.9% | ? | -6.7% | -3.5% | -9.5%
CCN(CC)CCOC(=O)c1ccc(NC(=O)CCCN2C(=O)S/C(=C/c3ccc(OC)cc3)C2=S)cc1 | -5.7% | nt | -10.4%[57.1 µM] | -7.1% | 35.5% | 33.6µM*
COc1cc2ccccc2cc1C(=O)NC(=S)Nc1ccc(C(=O)O)cc1 | -19.0% | nt | -12.8%[11.6 µM] | -6.2% | -0.5% | 25.3%
Cn1c(=O)c2c([nH]c(=S)n2CCCc2ccccc2)n(C)c1=O | 11.2µM* | nt | 7.2% | 3.0% | -2.8% | -8.2%
O=C(c1cc(O)c(O)c([N+](=O)[O-])c1)c1ccccc1F | ? | 2.24µM* | ? | nt | 1.6% | 4.6%
CN(C)c1ccc2c(-c3ccccc3)c3ccc(=[N+](C)C)cc-3oc2c1 | ? | 28.2µM* | nt | 28.2µM* | nt | 28.2µM*
O=C(O)c1cccc(N/N=C/c2ccc(F)c(F)c2)c1 | -9.8% | -1.4% | -2.4% | 3.5% | 8.6% | -4.2%
CCOC(=O)C1=C(C)N=c2s/c(=C/c3cccc([N+](=O)[O-])c3O)c(=O)n2C1c1ccc(OC)cc1OC (centres undefined) | -0.9% | nt | -32.2%[11.6 µM] | ? | 51.6% | 23.8µM*
O=C(Nc1ccccc1)c1cn(-c2ccccc2)nc1-c1ccccc1 | -10.6% | nt | nt | -6.3% | -9.0% | nt
COc1cc(/C=C(/C#N)C(=O)Nc2ccccc2)ccc1OCc1ccc(C(=O)O)cc1 | -16.9% | -2.0% | -13.8%[11.6 µM] | -4.1% | 6.3% | -3.7%
SMILES | GCN5L2 inh | RECQ1 helicase | WRN inhibitor | BLM inh | ERG-DNA inh | APEX1 inh
CC(C)[C@H](NS(=O)(=O)c1cccc(Cl)c1)C(=O)OCC(=O)NC(=O)CN1CCCC1=O | 0.9% | nt | -9.2% | nt | -4.4% | 13.4µM*
[O-][n+]1c(/C=C/c2ccccc2)ccc2ccccc21 | -7.3% | nt | 6.4% | -4.3% | 20.3% | -7.5%
C=C1C=C(C(F)F)n2ncc(C(=O)Nc3ccc(C(C)CC)cc3)c2N1 (centres undefined) | nt | nt | nt | nt | nt | 39.5%
CC(C)c1cc(C(=O)Nc2sc3c(c2C#N)CCC3)no1 | -8.6% | i | -9.8% | -4.3% | -9.8% | -5.2%
Nc1[nH]n2c(=O)cc(-c3ccccc3)nc2c1N=Nc1ccc(S(N)(=O)=O)cc1 | 1.3% | -18.5% | -34.0% | -13.8% | 29.4% | 8.91µM*
Cc1cccn2c(=O)c3cc(C(=O)NC4CCCCC4)c(=N)n(Cc4ccccc4)c3nc12 | 15.8µM* | nt | 5.3% | -27.3% | -3.3% | 9.47µM*
CN(C)c1ccc(C=c2c3ccccc3n3c2c2ccccc2[n+]3C)cc1 | nt | nt | 10µM* | nt | nt | nt
COc1ccc(C(=O)Nc2cc(S(=O)(=O)N3CCCCC3)ccc2C)cc1 | nt | nt | -6.8% | nt | nt | nt
O=C(O)c1ccc(-c2ccc(/C=c3/sc4nc5ccccc5n4c3=O)o2)cc1Cl | -16.9% | nt | ? | ? | 18.6% | 9.47µM*
CCN1/C(=C/C=C/c2oc3ccc(-c4ccccc4)cc3[n+]2CC)Oc2ccc(-c3ccccc3)cc21 | -0.1% | -18.4% | 4.74µM* | 22.4µM* | 31.6µM* | 5.5%
O=C1CC(SC(=S)C2CCCC2=O)C(=O)N1 (centres undefined) | nt | nt | 35.5µM* | nt | nt | nt
Cc1cc2c(=Cc3ccc(N(C)C)cc3)c3ccccc3n2[n+]1C | nt | nt | 35.5µM* | nt | nt | nt
Cc1c(N)nc([C@H](CC(N)=O)NC[C@H](N)C(N)=O)nc1C(=O)N[C@H](C(=O)N[C@H](C)[C@@H](O)[C@H](C)C(=O)N[C@H](C(=O)NCCc1nc(-c2nc(C(=O)NCCCCN=C(N)N)cs2)cs1)[C@@H](C)O)[C@@H](O[C@@H]1O[C@@H](CO)[C@@H](O)[C@H](O)[C@@H]1O[C@H]1O[C@H](CO)[C@@H](O)[C@H](OC(N)=O)[C@@H]1O)c1cnc[nH]1 | nt | nt | nt | nt | nt | -1.9%
CC(=O)N(CC(O)CN(C(C)=O)c1c(I)c(C(=O)NCC(O)CO)c(I)c(C(=O)NCC(O)CO)c1I)c1c(I)c(C(=O)NCC(O)CO)c(I)c(C(=O)NCC(O)CO)c1I (centres undefined) | nt | nt | nt | nt | nt | 2.2%[21 µM]
